Screening data from PubChem BioAssay.
Shown are actives, neighbours in structure and some others; about 7.3% of the full set was active somewhere.
SMN2 splice up = qHTS Assay for Enhancers of SMN2 Splice Variant Expression | HEK293 SMN2-luciferase splicing reporter, luminescence, 30-36 h | actives 2.8% (n = 210,000) | Potency, µM (titrated, usually from 46.1 µM), without a hit: at the highest dose activity change, positive = activation, most hits filed as activators | AID 1458, 2008; further: % of control where 0% means no effect; nearly all actives have a fitted effect of over 55% in size
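HEK293 cells carry an SMN2 minigene-luciferase reporter in which exon 7 inclusion puts luciferase in frame. Cells were seeded at 2000 cells/well, attached for 10-12 hours, then exposed to compounds for 30-36 hours at 37C before ONE-Glo luminescence.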
NPC1 promoter act = qHTS Assay for NPC1 Promoter Activators; Huh7 NPC1 promoter luciferase reporter, 24 h; Potency, µM (highest dose often 9.22 µM), for inactives: at the highest dose activation, actives largely listed as activators; actives 2.4% (n = 320,000); AID 485313, 2010; further: % of control where 0% means no effect; nearly all actives have a fitted effect of over 60% in size
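In 1536-well qHTS, Huh7 cells harboring an NPC1 promoter–luciferase construct received compound for 24 h; activation was quantified by luminescence following luciferase reagent addition.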
Luc counter = Counterscreen for Luciferase (Kinase-Glo TM) Inhibition | Kinase-Glo luciferase, ATP luminescence, 8 min | Potency, µM (top dose mostly 38.3 µM), without a hit: top-dose activity change, negative = inhibition, actives largely listed as inhibitors | actives 0.28% (n = 200,000); further: on the % scale 0 is the no-effect control and ±100 the full control effect; nearly all actives have a fitted effect of over 60% in size
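Luminescence was the read-out, taken after 8-minute incubation at ambient temperature. Luciferase turned over luciferin with 10 uM ATP in imidazole pH 7.2 buffer containing KCl, MgCl2, Tween 20 and BSA.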
Rab9 promoter act = qHTS Assay for Rab9 Promoter Activators; actives 2.8% (n = 320,000); Huh7 Rab9 promoter-luciferase reporter, luminescence, 24 h; AID 485297, 2010; Potency, µM (doses to about 9.22 µM), inactives show at the highest dose activation, negative = inhibition, actives largely listed as activators; further: % of control where 0% means no effect; nearly all actives have a fitted effect of over 60% in size
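Huh7 cells stably carrying Rab9 promoter–luciferase reporter, plated 1500 cells/well, compound added after 2 h and incubated 24 h at 37 °C; luciferase luminescence then read after 10 min with detection reagent.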
FLuc counter = qHTS profiling assay for firefly luciferase inhibitor/activator using purifed enzyme and Km concentrations of substrates (counterscreen for miR-21 project); Potency, µM (titrated, usually from 57.5 µM), without a hit: at the top dose activity change, negative = inhibition, hits mostly inhibitors; AID 588342, 2011; Luciferin 4-monooxygenase (Photinus pyralis), P08659; actives 6.9% (n = 360,000); purified FLuc, Km substrates, luminescence inhibition;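 further: plate controls were vehicle for no effect and reference inhibitor for full effect; nearly all actives have a fitted effect of over 55% in size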
Target sequence (P08659 whole entry, looked up): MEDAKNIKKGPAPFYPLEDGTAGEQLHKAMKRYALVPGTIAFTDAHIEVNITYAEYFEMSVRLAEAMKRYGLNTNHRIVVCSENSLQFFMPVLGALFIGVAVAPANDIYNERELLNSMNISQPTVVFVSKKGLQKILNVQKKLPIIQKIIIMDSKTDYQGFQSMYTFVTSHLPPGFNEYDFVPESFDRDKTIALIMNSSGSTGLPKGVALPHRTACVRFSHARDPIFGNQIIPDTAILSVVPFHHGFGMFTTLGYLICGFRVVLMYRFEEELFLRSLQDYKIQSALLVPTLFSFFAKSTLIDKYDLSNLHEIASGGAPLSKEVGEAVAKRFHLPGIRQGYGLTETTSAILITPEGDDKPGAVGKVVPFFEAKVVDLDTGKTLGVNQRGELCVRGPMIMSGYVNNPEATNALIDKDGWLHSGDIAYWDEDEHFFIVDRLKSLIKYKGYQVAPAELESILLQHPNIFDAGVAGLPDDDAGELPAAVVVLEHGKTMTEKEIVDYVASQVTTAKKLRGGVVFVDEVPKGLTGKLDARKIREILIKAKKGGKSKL
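Biochemical qHTS of compounds, final roughly 60 µM downward over six points, against 10 nM purified firefly luciferase using Km concentrations of substrates (10 uM D-luciferin, 10 uM ATP) in Tris acetate pH 7.5 buffer; luminescence output.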
* marks the source's active call; other numbers are inactive results; ? = inconclusive; . = no result given; [ ] = another dose, or the depositor's remark. The call rests on the fitted dose curve; in most records, active means well fitted curve in the direction sought with a large enough effect; inconclusive means small, poorly fitted or top-dose-only effect, or another doubt; inactive means no such curve, though single readings can be large; an effect the other way counts as inactive or inconclusive. Potency means the concentration at half of the fitted maximal effect.

SMILES	SMN2 splice up	NPC1 promoter act	Luc counter	Rab9 promoter act	FLuc counter
O=C(O)CCC(=O)Nc1cccc(-c2nnc(-c3ccccc3)o2)c1	.	2.8%	.	-2.4%	21.3µM*
Cc1ccc(C(=O)Nc2nnc(NC(=S)Nc3ccccc3)s2)cc1	.	23.9%	.	25.5%	19µM*
CCCN1Cc2cccc(C(=O)Nc3ccc(CC)cc3)c2C1=O	3.5%	0.2%	0.4%	0.5%	2.69µM*
CCC(=O)Nc1cc(C(=O)OCC(=O)c2ccccc2Cl)ccc1C	.	?	-4.3%	3.55µM*	8.49µM*
COc1cccc(C(=O)Nc2nc(-c3ccc4c(c3)OCO4)cs2)c1	-17.9%	4.5%	2.6%	-3.5%	16.9µM*
CC(C)OC(=O)CSc1nnnn1-c1ccc2c(c1)OCCO2	-1.4%	22.5%	0.9%	?	16.9µM*
CC(C)[C@H](N)c1nnc2n1N=C(c1ccc(Cl)cc1)CS2	.	-3.4%	.	-2.8%	0.7%
Cc1ccccc1Cn1nnc(-c2ccc(C(=O)O)cc2)n1	7.8%	0.7%	0.5%	3.0%	?
Cc1ccc(C(=O)/C=C\C(=O)c2ccc(C)cc2)cc1	24.5%	-8.2%	-0.9%	-0.5%	?
Cc1ccc(-c2nc3sc(CCNC(=O)c4ccco4)c(C)n3n2)cc1	.	.	.	.	13.5µM*
CN(C)S(=O)(=O)c1ccc(Nc2ccc(-c3ccc4c(c3)OCCO4)nn2)cc1	2.0%	-5.1%	-7.0%	8.7%	6.75µM*
O=C(CSc1nc2ccccc2s1)N1c2ccccc2Sc2ccccc21	-13.1%	-4.8%	-3.0%	-1.4%	0.0%
Cc1nn2c(C)c(C(=O)NC(C)c3ccccc3)cnc2c1-c1ccc(F)cc1 (configuration not stated)	.	.	.	.	-2.4%
COc1ccc(/C=C/C(=O)O/N=C(\N)c2cccnc2)cc1OC	.	0.9%	.	3.5%	-10.9%
Cc1nc2c(oc3ccccc32)c(=O)o1	16.6%	-2.1%	-4.0%	1.5%	21.3µM*
O=C(Nc1cccc(Cl)c1)Nc1ccccc1C(=O)O	.	0.562µM*	.	0.126µM*	0.849µM*
CCCCc1c(O)nc(SC2CC(=O)N(c3ccc(C(=O)OCC)cc3)C2=O)[nH]c1=O (configuration not stated)	.	-2.1%	.	-2.8%	21.3µM*
O=S(=O)(Nc1cccc(-c2ccc(N3CCOCC3)nn2)c1)c1cc(C(F)(F)F)ccc1Cl	.	.	.	.	5.36µM*
CN(C)C(=O)c1c(NC(=O)c2ccco2)sc2c1CCCCC2	-16.8%	-0.2%	0.2%	10.1%	?
c1ccc(NCC2OCc3ccccc3CO2)cc1	15.8µM*	3.98µM*	-3.1%	2.51µM*	23.9µM*
Cc1cccc(NC(=O)CN2C(=O)N/C(=C/c3cc(C)n(C(C)C)c3C)C2=O)c1	-9.3%	1.1%	-0.8%	-1.3%	?
COc1ccc(S(=O)(=O)Nc2ccc(-c3ccc(N4CCCC4)nn3)cc2)cc1F	.	.	.	.	-1.2%
CCCC(=O)Nc1ccc2nc(SCC(=O)Nc3ccc(N4CCOCC4)c(Cl)c3)sc2c1	-10.4%	3.98µM*	-1.2%	28.8%	3.79µM*
Cc1ccc(C(=O)/C=C\NCc2ccccc2)cc1	?	?	-0.8%	?	10.7µM*
CC1CCN(c2ccc(-c3cccc(NS(=O)(=O)c4ccc(Cl)s4)c3)nn2)CC1	.	.	.	.	0.849µM*
SMILES	SMN2 splice up	NPC1 promoter act	Luc counter	Rab9 promoter act	FLuc counter
COC(=O)C1=C(C)N(C(C)C)C(=O)C1(NC(=O)c1ccccc1OC)C(F)(F)F (configuration not stated)	-12.4%	.	.	.	3.0%
CCOC(=O)c1c(C)[nH]c(C)c1S(=O)(=O)N1CCC(C(=O)NCc2cccc(OC)c2)CC1	.	.	.	.	5.9%
O=C(/C=C/NNC(=O)c1ccccc1)c1ccccc1	1.0%	5.2%	3.7%	-0.7%	?
O=C(NCCc1ccccc1)C1CCN(c2ncnc3c2nc2n3CCCCC2)CC1	.	.	.	.	1.4%
CCOc1ccc(NC(=O)/C(C=Nc2ccccc2)=C(\C)O)cc1	.	-2.3%	.	2.8%	12µM*
O=C(CSc1c2c(nc3ccc(Cl)cc13)CCCC2)N1CCN(c2cccc(Cl)c2)CC1	-46.6%	.	.	.	-7.9%
O=C(CSc1nnc(NC(=O)c2ccco2)s1)NC1CCCCC1	8.1%	0.8%	8.0%	3.8%	19µM*
CC1=CCC(COC(=O)Nc2ccccc2)CC1 (configuration not stated)	17.8µM*	2.82µM*	?	3.98µM*	6.75µM*
COc1cccc(-c2ccc(SCC(=O)NC3CCCCC3)nn2)c1	.	-0.3%	.	12.0%	15.1µM*
COc1ccccc1-n1cnc2cc(C(=O)NC3CCCC3)ccc21	-7.6%	-1.8%	1.3%	0.3%	?
O=C(CSc1ncccc1C(=O)O)Nc1ccc2c(c1)OCCO2	.	6.9%	.	0.4%	10.7µM*
COc1cc(NC(=O)Cn2c(=O)n(-c3ccccc3)c(=O)c3c4c(sc32)CCCC4)cc(OC)c1	6.0%	.	.	.	-0.6%
CCOc1ccc(NC(=O)NCc2ccc3c(c2)CCN3C(C)=O)cc1	.	.	.	.	-6.1%
CCOc1ccc(C(=O)COC(=O)CC)cc1	3.0%	-1.8%	-2.4%	-0.4%	5.36µM*
CCC(=O)Nc1ccc(NC(=O)c2ccc3c(c2)OCO3)cc1	-1.1%	-2.4%	10.3%	-5.7%	-18.8%
COc1ccc(OC)c(NC(=O)CSC2=Nc3ccccc3C3=NC(CCC(=O)NCc4ccccc4)C(=O)N23)c1 (configuration not stated)	.	.	.	.	-6.8%
CCOc1ccc2nc(N3CCC(C(=O)NC4CCCCC4)CC3)sc2c1	.	24.0%	.	15.1%	?
COc1ccc(C(=O)Nn2c(SCC(=O)NCc3ccccc3)nc3ccccc3c2=O)cc1	?	0.398µM*	-18.2%	0.126µM*	2.69µM*
CC(C)(C)CC(C)(C)c1ccc(O)c(C[N+](C)(C)[O-])c1	0.6%[9.22 µM]	.	-4.1%[7.66 µM]	.	.
Cc1cccc2sc(N(Cc3cccnc3)C(=O)Cc3ccccc3)nc12	.	.	.	.	-14.8%
COCCCNC(=S)N/N=C/c1cccc(OC)c1O	.	10.5%	.	-25.5%	9.53µM*
CCc1cccc(C)c1NC(=O)CSc1nc2ccccc2nc1N1CCOCC1	-6.0%	.	.	.	-3.7%
CCCCOc1ccc(-c2nc(=S)[nH][nH]2)cc1	10µM*	25.5%	14.6%	?	?
Nc1ccc(-c2nc3ncccc3o2)c(O)c1	.	2.82µM*	.	3.98µM*	12µM*
O=S(=O)(c1ccc(F)cc1)N1CCC(Oc2cccc(C(F)(F)F)c2)CC1	-12.5%	.	.	.	-2.2%
COc1cccc(Nc2ccc(N3CCCCC3)cc2)c1OC	.	3.55µM*	.	2.82µM*	?
O=C(c1cc(-c2ccc(Cl)cc2)on1)N1CCCC1	.	0.562µM*	.	0.447µM*	2.13µM*
CCOC(=O)c1cc2c(=O)n3ccccc3nc2n(CC2CCCO2)c1=NC(=O)c1cccc(C)c1 (configuration not stated)	-3.4%	.	.	.	-5.8%
Cc1cccn2c(=O)c(C(=O)N3CCN(c4ccc(Cl)cc4)CC3)cnc12	.	.	.	.	-2.7%
